A number with no mark means an inactive call. Records with an inconclusive call do not appear. Active and inactive are the calls of the source. Unless noted, calls follow the shape of the dose curve; as a rule, active = well fitted curve in the direction sought with a large enough effect in the repeat runs; inconclusive = weak or mixed curves; inactive = no such curve, though single readings can be large; an effect the other way counts as inactive or inconclusive.

A short description of experiment [1]: qHTS assay to identify small molecule antagonists of the estrogen receptor alpha (ER-alpha) signaling pathway using the BG1 cell line in the presence of 0.1 nM 17-beta-estradiol - cell viability counter screen (AID 1259241). Also: nearly all actives have a fitted effect of over 40% in size. The gist of the method: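 Viability in VM7Luc4E2 cells after 22 hr compound exposure under 0.1 nM 17beta-estradiol stimulation, by CellTiter-Fluor.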
(In general: Quantitative high-throughput screening tests each substance at several concentrations.)

Experiment [2] is described as follows: qHTS assay to identify small molecule antagonists of the androgen receptor (AR) signaling pathway using the MDA cell line in the presence of 0.5 nM R1881 - cell viability counter screen (AID 1259242). Also: nearly all actives have a fitted effect of over 45% in size. The gist of the method: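 MDA-kb2 cells (human breast carcinoma, stably carrying MMTV-luciferase reporter) were exposed to compounds with 0.5 nM R1881 (final) for 16 hr at 37C, 0% CO2; viability then read as live-cell protease fluorescence (CellTiter-Fluor, 30 min) in the same wells.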

Experiment [3] has as its target Estrogen receptor (Homo sapiens) (UniProt P03372). As to the kind of experiment: qHTS assay to identify small molecule antagonists of the estrogen receptor alpha (ER-alpha) signaling pathway using the BG1 cell line in the presence of 0.1 nM 17-beta-estradiol (AID 1259244). Also: nearly all actives have a fitted effect of over 50% in size. The gist of the method:
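VM7Luc4E2 cells (endogenous full-length ER-alpha, stable 4xERE-luciferase) were grown 5 days in phenol red-free medium with charcoal-stripped FBS, then exposed 22 h at 37C to compounds plus 0.1 nM (final) 17beta-estradiol; ONE-Glo luminescence read-out.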

The nature of experiment [4]: qHTS assay to identify small molecule phospholipidosis (PLD) inducers (AID 1259344; active = well fitted curve in the direction sought with a large enough effect; an effect the other way counts as inactive or inconclusive). The gist of the method: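 Quantitative HTS in HepG2: compound plus LipidTOX Red dye for 24 h, paraformaldehyde fixation with Hoechst 33342, widefield high-content imaging; amiodarone as positive and DMSO as negative control.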
Experiment [5] is described as follows: qHTS assay to identify small molecule HDAC inhibitors (AID 1259364). Also: top concentration of the series differs between compounds; nearly all actives have a fitted effect of over 45% in size. The gist of the method: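 Wild-type HCT-116 cells were plated overnight, exposed to compounds for 2 h at 37 °C, then given HDAC-Glo class I/II luminogenic reagent for 30 min at room temperature before luminescence was read.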
A short description of experiment [6]: qHTS assay to identify small molecule HDAC inhibitors - cell viability counter screen (AID 1259365). Also: series mostly up to about 92 µM; nearly all actives have a fitted effect of over 50% in size. The essentials:
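Cytotoxicity was gauged in wild-type HCT-116 cells after a brief 2hr treatment with DMSO-dissolved compounds at 37C and 5% CO2, using CellTiter-Glo luminescence developed for 30min at room temperature.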

The nature of experiment [7]: qHTS assay to identify small molecule agonists of the sonic hedgehog signaling (Shh) pathway - cell viability counter screen (AID 1259366). Also: nearly all actives have a fitted effect of over 50% in size. The gist of the method: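 Stable Gli1-Luc NIH/3T3 clone, 2,000 cells/well. Compound exposure 24hr at 37C. Read-out: CellTiter-Fluor fluorescence.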
Experiment [8] in a line: qHTS assay to identify small molecule antagonists of the sonic hedgehog signaling (Shh) pathway - cell viability counter screen (AID 1259367). Also: nearly all actives have a fitted effect of over 55% in size. The gist of the method:
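Seed 3T3 Gli1-Luc cells at 2,000 per well; incubate 4 hr; add compound in DMSO, then conditioned medium; incubate at 37C with 5% CO2; add CellTiter-Fluor after 23 hr; read fluorescence 1 hr later.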

A short description of experiment [9]: qHTS assay to identify small molecule agonists of the sonic hedgehog signaling (Shh) pathway (AID 1259368; calls by dose curve; also: series mostly up to about 92 µM; nearly all actives have a fitted effect of over 15% in size). The essentials:
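NIH/3T3-derived 3T3Gli1-Luc cells carrying a stably integrated Gli1 response element–firefly luciferase reporter were plated, left 4 hr at 37 C, then given compounds in DMSO for 24 hr. Luminescence was read 30 min after adding luciferase reagent.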

Experiment [10] can be described thus: qHTS assay to identify small molecule antagonists of the sonic hedgehog signaling (Shh) pathway (AID 1259369; calls by dose curve; also: nearly all actives have a fitted effect of over 45% in size; also: potency is read from the fitted curve at half-maximal effect). The gist of the method:
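NIH/3T3-derived 3T3Gli1-Luc cells with stably integrated Gli1-Luc reporter were preincubated 4hr at 37 C, then given compounds in DMSO plus Shh conditioned medium and incubated 24hr. Firefly luciferase luminescence read after 30min reagent at room temperature.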

Experiment [11] deals with Estrogen receptor beta (Homo sapiens) (UniProt Q92731). As to the kind of experiment: qHTS assay to identify small molecule agonists of the estrogen receptor beta (ER-beta) signaling pathway (AID 1259377; active = well fitted activation curve with a large enough effect in the signal ratio in the repeat runs, not every such curve was filed as active; the % refers to the signal ratio). The essentials:
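Measured by fluorescence intensity from a B/G FRET beta-lactamase substrate (2 h, room temperature) in ER-beta-UAS-bla HEK293T cells treated with DMSO-dissolved compounds for 16 hr at 37C and 5% CO2.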

Experiment [12] has the same target. As to the kind of experiment: qHTS assay to identify small molecule antagonists of the estrogen receptor beta (ER-beta) signaling pathway (AID 1259378; active = well fitted inhibition curve with a large enough effect in the signal ratio in the repeat runs, not every such curve was filed as active; the % refers to the signal ratio). The gist of the method: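 ER-beta-UAS-bla HEK293T cells in 2% charcoal-stripped FBS medium treated with compound plus 1nM final 17-beta-estradiol for 16 hr at 37C. Beta-lactamase reporter read by FRET substrate fluorescence after 2 hours at room temperature.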

Experiment [13] can be described thus: qHTS assay to identify small molecule antagonists of the estrogen receptor beta (ER-beta) signaling pathway - cell viability counter screen (AID 1259382). Also: series mostly up to about 92 µM; nearly all actives have a fitted effect of over 55% in size. The essentials:
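ER-beta-UAS-bla HEK293T cells (2,000/well, 2% charcoal-stripped FBS) were pre-incubated 6 hr at 37C, then given compound plus 1nM final 17-beta-estradiol for 16 hr. Viability was read in the same wells by CellTiter-Glo luminescence after 30 min at room temperature.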

In experiment [14] the target is Estrogen receptor (Homo sapiens) (UniProt P03372). As to the kind of experiment: qHTS assay to identify small molecule agonists of the estrogen receptor alpha (ER-alpha) signaling pathway in the presence of an antagonist (AID 1259383; calls by dose curve; also: top concentration of the series differs between compounds; nearly all actives have a fitted effect of over 15% in size). The gist of the method:
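VM7Luc4E2 cells (endogenous full-length ER-alpha, 4×ERE-luciferase) were precultured 5 days in phenol red-free medium with 10% charcoal-stripped FBS, given 10.0nM ICI-182,780 (final), then treated with compounds at 15 concentrations for 22hr at 37C; luminescence read with ONE-Glo.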

Experiment [15] can be described thus: qHTS assay to identify small molecule agonists or antagonists of the thyroid stimulating hormone receptor (TSHR) signaling pathway - wild type cell line counter screen (AID 1259384; calls by dose curve). The essentials:
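Wild-type Hek293 cells, 800/well, 18 h at 37C, then compound with Ro20-1724 for 30 min RT. cAMP by HTRF (cAMP-d2/anti-cAMP cryptate), 1 h RT, fluorescence read. 15 concentrations, triplicates.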

Experiment [16] has as its target Thyrotropin receptor (Homo sapiens) (UniProt P16473). As to the kind of experiment: qHTS assay to identify small molecule antagonists of the thyroid stimulating hormone receptor (TSHR) signaling pathway (AID 1259385; calls by dose curve; also: nearly all actives have a fitted effect of over 20% in size). The essentials: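 TSHR-HEK293 cells (800/well) plated 18 h, then compounds with Ro20-1724 and TSH at 1.5 ng/mL final, 30 min at room temperature. cAMP quantified by HTRF (cAMP-d2/anti-cAMP-cryptate, 1 h); 15 concentrations in triplicate.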

Experiment [17] addresses Androgen receptor (Homo sapiens) (UniProt P10275). As to the kind of experiment: qHTS assay to identify small molecule antagonists of the androgen receptor (AR) signaling pathway using the MDA cell line in the presence of 0.5 nM R1881 (AID 1259243). Also: nearly all actives have a fitted effect of over 50% in size. The gist of the method: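 MDA-kb2 human breast carcinoma cells carrying an MMTV-luciferase reporter (AR- and GR-responsive) were plated, rested 5 hr at 37C, dosed with compounds, then stimulated with 0.5 nM R1881 (final) for 16 hr; luminescence was read after ONE-Glo.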

A short description of experiment [18]: qHTS assay to identify small molecule agonists of the androgen receptor (AR) signaling pathway in the presence of an antagonist - cell viability counter screen (AID 1259379). Also: series mostly up to about 92 µM; nearly all actives have a fitted effect of over 25% in size. The gist of the method:
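MDA-kb2 human breast carcinoma cells (stable MMTV-luciferase, AR/GR responsive) were seeded 3,000 cells/well, pre-incubated 5 hr at 37C without CO2, then given 3.0uM nilutamide and compounds at 15 concentrations for 16 hr. Viability was read by CellTiter-Fluor fluorescence.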

The nature of experiment [19]: qHTS assay to identify small molecule agonists of the estrogen receptor beta (ER-beta) signaling pathway - cell viability counter screen (AID 1259380). Also: nearly all actives have a fitted effect of over 30% in size. Also: potency is read from the fitted curve at half-maximal effect. The gist of the method:
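ER-beta-UAS-bla HEK293T cells in medium with 2% charcoal-stripped FBS were preincubated 6 hr at 37C, dosed with compound in DMSO for 16 hr, then after the bla read, CellTiter-Glo was added for 30 min at room temperature; luminescence recorded.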

For experiment [20], the target named is Androgen receptor (Homo sapiens) (UniProt P10275). As to the kind of experiment: qHTS assay to identify small molecule agonists of the androgen receptor (AR) signaling pathway in the presence of an antagonist (AID 1259381; calls by dose curve; also: nearly all actives have a fitted effect of over 15% in size). The essentials:
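MDA-kb2 human breast carcinoma cells carrying an MMTV-luciferase reporter (AR- and GR-responsive) were treated with compounds at 15 concentrations plus 3.0uM final nilutamide for 16hr at 37C without CO2; luminescence was read after ONE-Glo addition.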

Estrogen receptor (Homo sapiens), sequence (P03372 whole entry, looked up): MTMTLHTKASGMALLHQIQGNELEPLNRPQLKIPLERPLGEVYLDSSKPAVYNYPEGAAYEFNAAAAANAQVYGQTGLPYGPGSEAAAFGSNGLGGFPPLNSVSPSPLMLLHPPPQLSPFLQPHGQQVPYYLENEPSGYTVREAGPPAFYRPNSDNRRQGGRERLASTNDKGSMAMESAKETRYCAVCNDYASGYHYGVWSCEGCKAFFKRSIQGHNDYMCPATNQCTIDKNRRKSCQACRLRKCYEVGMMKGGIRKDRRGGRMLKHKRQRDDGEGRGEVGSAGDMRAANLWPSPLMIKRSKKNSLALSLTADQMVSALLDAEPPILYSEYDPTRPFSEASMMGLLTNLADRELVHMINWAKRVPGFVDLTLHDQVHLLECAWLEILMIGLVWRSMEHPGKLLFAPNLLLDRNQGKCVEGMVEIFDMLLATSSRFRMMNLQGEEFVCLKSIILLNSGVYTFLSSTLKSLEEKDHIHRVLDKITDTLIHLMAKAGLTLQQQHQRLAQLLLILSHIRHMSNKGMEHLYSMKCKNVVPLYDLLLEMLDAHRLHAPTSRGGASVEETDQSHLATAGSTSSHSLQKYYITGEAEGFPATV
Thyrotropin receptor (Homo sapiens), sequence (P16473 whole entry, looked up): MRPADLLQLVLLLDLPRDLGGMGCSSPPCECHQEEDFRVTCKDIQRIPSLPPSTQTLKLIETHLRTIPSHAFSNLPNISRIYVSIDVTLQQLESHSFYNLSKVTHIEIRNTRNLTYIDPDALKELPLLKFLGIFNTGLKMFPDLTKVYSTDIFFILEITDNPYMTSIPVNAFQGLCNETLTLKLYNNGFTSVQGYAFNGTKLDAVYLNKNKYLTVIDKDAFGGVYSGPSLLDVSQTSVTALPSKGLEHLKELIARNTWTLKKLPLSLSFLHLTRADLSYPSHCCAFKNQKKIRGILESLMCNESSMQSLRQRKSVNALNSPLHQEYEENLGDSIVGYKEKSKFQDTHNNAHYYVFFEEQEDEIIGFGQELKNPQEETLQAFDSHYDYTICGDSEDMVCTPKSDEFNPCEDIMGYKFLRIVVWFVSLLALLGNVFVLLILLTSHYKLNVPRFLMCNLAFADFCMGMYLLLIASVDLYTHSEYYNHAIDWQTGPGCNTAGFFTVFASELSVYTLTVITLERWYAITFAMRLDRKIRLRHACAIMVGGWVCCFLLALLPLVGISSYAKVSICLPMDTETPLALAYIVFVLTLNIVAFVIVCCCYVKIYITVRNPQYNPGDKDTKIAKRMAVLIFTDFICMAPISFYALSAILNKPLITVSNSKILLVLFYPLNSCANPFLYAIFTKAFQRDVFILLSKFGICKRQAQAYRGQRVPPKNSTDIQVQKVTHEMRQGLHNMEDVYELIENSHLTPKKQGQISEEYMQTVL
Androgen receptor (Homo sapiens), sequence (P10275 whole entry, looked up): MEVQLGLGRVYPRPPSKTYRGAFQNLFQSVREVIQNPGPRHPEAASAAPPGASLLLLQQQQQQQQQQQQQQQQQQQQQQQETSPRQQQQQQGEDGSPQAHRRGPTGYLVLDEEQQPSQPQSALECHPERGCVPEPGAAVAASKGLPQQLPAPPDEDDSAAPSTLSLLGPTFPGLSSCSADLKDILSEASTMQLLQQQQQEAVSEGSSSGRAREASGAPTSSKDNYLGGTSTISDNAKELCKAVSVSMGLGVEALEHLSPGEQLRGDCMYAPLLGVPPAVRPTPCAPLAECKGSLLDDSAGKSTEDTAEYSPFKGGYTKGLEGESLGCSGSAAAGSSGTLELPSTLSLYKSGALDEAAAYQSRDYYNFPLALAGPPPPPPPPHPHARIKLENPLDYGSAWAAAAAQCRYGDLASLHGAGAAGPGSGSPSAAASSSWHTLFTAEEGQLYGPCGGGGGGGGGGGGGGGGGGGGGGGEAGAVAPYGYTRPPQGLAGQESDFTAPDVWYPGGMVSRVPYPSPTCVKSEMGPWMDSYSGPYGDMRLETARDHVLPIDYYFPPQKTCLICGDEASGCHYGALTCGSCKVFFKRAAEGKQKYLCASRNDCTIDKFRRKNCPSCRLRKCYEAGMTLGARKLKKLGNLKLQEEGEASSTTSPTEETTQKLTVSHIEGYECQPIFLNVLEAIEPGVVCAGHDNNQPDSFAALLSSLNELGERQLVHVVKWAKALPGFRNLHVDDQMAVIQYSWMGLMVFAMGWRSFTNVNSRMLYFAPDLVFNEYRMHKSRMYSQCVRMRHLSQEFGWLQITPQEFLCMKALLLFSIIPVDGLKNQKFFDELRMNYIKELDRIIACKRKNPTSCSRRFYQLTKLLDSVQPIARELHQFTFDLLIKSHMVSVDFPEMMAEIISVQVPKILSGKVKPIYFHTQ
Estrogen receptor beta (Homo sapiens), sequence (Q92731 whole entry, looked up): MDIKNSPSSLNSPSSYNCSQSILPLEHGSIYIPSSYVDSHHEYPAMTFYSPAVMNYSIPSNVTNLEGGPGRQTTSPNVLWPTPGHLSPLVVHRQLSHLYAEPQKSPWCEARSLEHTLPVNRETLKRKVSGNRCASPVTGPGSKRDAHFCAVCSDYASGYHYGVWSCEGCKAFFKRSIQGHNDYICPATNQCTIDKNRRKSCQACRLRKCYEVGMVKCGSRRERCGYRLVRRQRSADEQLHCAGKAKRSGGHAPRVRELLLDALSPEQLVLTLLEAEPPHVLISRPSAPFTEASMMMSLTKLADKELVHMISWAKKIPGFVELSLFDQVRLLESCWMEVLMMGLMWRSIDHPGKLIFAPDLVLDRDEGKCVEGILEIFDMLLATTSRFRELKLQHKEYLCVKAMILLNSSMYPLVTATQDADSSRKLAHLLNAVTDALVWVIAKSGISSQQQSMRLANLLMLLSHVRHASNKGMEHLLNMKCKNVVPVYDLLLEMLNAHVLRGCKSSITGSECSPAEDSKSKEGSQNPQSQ

In the case of `CN(C)CCN(Cc1ccccc1)c1ccccn1`, the Potency result in experiment [1], in experiment [2], in experiment [3], in [4], in [5] and in experiment [6] was “inactive” in each case. Further, the Potency result in experiment [7], in experiment [8], in experiment [10], in experiment [11], in experiment [12] and in experiment [13] was “inactive” each time. Also, the Potency entry in experiment [14], in experiment [15] and in experiment [16] was “inactive” each time. The result in [9] was inactive.

As to `CCOC(=O)C(O)c1ccccc1` (configuration not stated), the Potency result in experiment [1], in experiment [2], in experiment [17], in [3], in experiment [6] and in experiment [7] was “inactive” in each case. In addition, the Potency result in experiment [8], in experiment [10], in experiment [11], in experiment [12], in experiment [18] and in [19] was “inactive” throughout. Also, the Potency result in [20], in [13], in [14], in experiment [15] and in [16] was “inactive” each time. Further, the call in [9] was inactive.

`COc1ccc2cccc(CCNC(C)=O)c2c1`: the Potency entry in experiment [1], in experiment [2], in experiment [17], in experiment [3], in experiment [5] and in experiment [7] was “inactive” in each case. The Potency result in [8], in [10], in experiment [12], in [18], in [20] and in [13] was “inactive” in each case. Also, the Potency entry in [14] is “inactive”. In addition, in experiment [9], the compound was called inactive.

Turning to `O=C1C(O)=C(O)C(=O)C(O)=C1O`, the Potency result in [1], in experiment [2], in [3], in experiment [4], in experiment [5] and in [6] was “inactive” each time. Moreover, the Potency entry in experiment [7], in [8], in [10], in experiment [11], in experiment [12] and in experiment [18] was “inactive” throughout. Besides, the Potency result in [19], in experiment [13], in [14] and in experiment [16] was “inactive” throughout. Further, the outcome in experiment [9] was inactive.

Take `C[C@@H](c1ncncc1F)C(O)(Cn1cncn1)c1ccc(F)cc1F` (some centres not stated): the Potency entry in [1], in experiment [2], in [17], in [3], in experiment [4] and in [5] was “inactive” in each case. Further, the Potency entry in experiment [6], in [7], in experiment [8], in experiment [10], in experiment [18] and in experiment [19] was “inactive” each time. For the same compound, the Potency result in experiment [20], in experiment [13], in [14] and in experiment [15] was “inactive” in each case. In addition, the result in experiment [9] was inactive.

As for `CN(C)CCN(Cc1ccsc1)c1ccccn1`, the Potency result in [1], in [2], in experiment [17], in [6], in [7] and in experiment [8] was “inactive” throughout. For the same compound, the Potency entry in [10], in [11], in [12], in experiment [18], in [19] and in experiment [20] was “inactive” in each case. Moreover, the Potency result in experiment [13] and in [14] was “inactive” throughout. In addition, in [9], the outcome was inactive.

For `O=S(c1cc(Cl)cc(Cl)c1O)c1cc(Cl)cc(Cl)c1O`, the Potency entry in [1], in experiment [2], in experiment [17], in experiment [3], in [4] and in experiment [6] was “inactive” throughout. The Potency entry in [8], in experiment [18], in [20], in [14], in experiment [15] and in experiment [16] was “inactive” in each case. Also, the result in experiment [9] was inactive. The Potency in experiment [10] is 21.1 µM (active); in [19], 29.8 µM (active).

The values above are taken from PubChem BioAssay (Tox21).
